# Bioassay records deposited in PubChem by several laboratories.
# Anthrax LF inh2 – Bacillus anthracis LF protease inhibitors, primary screen, biochemical, multiplex microsphere, MLPCN library; Lethal factor (Bacillus anthracis), P15917; multiplex microsphere protease cleavage assay; inhibition, % at 10 µM; 360,000 compounds, 0.12% hits; AID 588501, 2011; also: plate controls were buffer without enzyme for full effect and enzyme alone for no effect
# Target sequence (P15917 whole entry, looked up): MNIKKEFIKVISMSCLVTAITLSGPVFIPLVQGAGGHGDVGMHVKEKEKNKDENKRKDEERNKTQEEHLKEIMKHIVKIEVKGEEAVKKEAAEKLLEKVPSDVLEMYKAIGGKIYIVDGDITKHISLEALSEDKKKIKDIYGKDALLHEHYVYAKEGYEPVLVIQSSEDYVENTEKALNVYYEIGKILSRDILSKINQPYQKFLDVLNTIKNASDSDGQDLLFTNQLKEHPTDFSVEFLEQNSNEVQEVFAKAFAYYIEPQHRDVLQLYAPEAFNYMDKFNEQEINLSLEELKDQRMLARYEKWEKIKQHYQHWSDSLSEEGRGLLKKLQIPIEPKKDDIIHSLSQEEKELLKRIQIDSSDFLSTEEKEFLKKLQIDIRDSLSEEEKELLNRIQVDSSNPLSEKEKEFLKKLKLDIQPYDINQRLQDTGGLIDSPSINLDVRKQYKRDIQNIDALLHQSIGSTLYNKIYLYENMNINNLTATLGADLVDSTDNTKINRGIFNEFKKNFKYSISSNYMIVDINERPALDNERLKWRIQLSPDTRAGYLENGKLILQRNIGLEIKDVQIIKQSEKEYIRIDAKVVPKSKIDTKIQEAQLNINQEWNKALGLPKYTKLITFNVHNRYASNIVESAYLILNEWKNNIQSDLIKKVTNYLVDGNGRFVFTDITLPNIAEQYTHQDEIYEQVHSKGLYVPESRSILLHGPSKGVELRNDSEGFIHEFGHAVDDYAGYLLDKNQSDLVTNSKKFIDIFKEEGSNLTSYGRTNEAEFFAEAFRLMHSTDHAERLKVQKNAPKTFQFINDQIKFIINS
# Bead autofluor – counter-screen for toxin protease inhibitors: compound fluorescence; compound autofluorescence counterscreen, microsphere flow cytometry; hits give high values; fluorescence intensity (no concentration beside the values); 360,000 compounds, 3.1% hits; AID 624483; in the data active = fluorescence intensity above about 16000; inconclusive = no clear call, values can overlap the other calls
# GDH-TPI inh – GDH-TPI coupling enzyme inhibitors, primary screen, artefact control for M. tuberculosis FBA inhibitor project, biochemical, absorbance, full deck; GDH-TPI coupled enzyme counterscreen, NADH absorbance; AID 588335, 2011; 360,000 compounds, 1.2% hits; inhibition, % at 4.8 µM; in the data active = inhibition above about 30%;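 also: 0% = DMSO wells and 100% = wells lacking the enzyme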
# Mtb FBA inh – Mtb FBA enzyme inhibitors, primary screen, biochemical, fluorescence, strain H37Rv; Fructose-bisphosphate aldolase (Mycobacterium tuberculosis (strain ATCC 25618 / H37Rv)), …; purified M. tuberculosis FBA, fluorescence read-out; inhibition, % at 1 µM; 360,000 compounds, 2.3% hits; AID 588726, 2011; in the data active = inhibition above about 27%;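 also: 0% = vehicle and 100% = reference inhibitor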
# BoNT-A LC inh2 – BoNT/A light chain protease inhibitors, primary screen, biochemical, flow cytometry, MLPCN library; Botulinum neurotoxin type A light chain protease (Clostridium botulinum A str. ATCC 3502); multiplex microsphere protease substrate cleavage; inhibition, % at 10 µM; 360,000 compounds, 0.17% hits; AID 588499, 2011; also: plate controls were buffer without enzyme for full effect and enzyme alone for no effect
# BoNT F protease – BoNT/F light chain protease inhibitors, primary screen, biochemical, flow cytometry, MLPCN library. Multiplex microsphere protease cleavage assay. inhibition, % at 10 µM. 360,000 compounds, 0.22% hits. Botulinum neurotoxin type F light chain protease (Clostridium botulinum). AID 588497, 2011; in the data active = inhibition above about 35%, passing the limit was not always enough; inconclusive = no clear call, values can overlap the other calls; also: plate controls were buffer without enzyme for full effect and enzyme alone for no effect
# An asterisk follows results filed as active; ? = inconclusive; + = active, no number. Only some compounds are listed: those with a hit (about 6.7% of all), similar ones and a draw of the others. Rule as the data show it, unless noted: active = inhibition above about 30%; inconclusive = no clear call, values can overlap the other calls; inactive = below that.
SMILES,Anthrax LF inh2,Bead autofluor,GDH-TPI inh,Mtb FBA inh,BoNT-A LC inh2,BoNT F protease
CCCn1c(SCC(=O)Nc2nnc(C(C)C)s2)nc2c1c(=O)n(C)c(=O)n2C,3,11392,-15,1,-2,4
CCn1nc(CCC(=O)O)c2ccccc2c1=O,-1,22340*,4,1,3,3
O=C1CCCC/C1=C\Nc1ccc(S(=O)(=O)Nc2cnc3ccccc3n2)cc1,-1,4729,38*,4,2,2
CCC1(C)Cc2ccccc2-c2nc3n(c(=O)c21)CCCCC3 (stereo not drawn),-4,21213*,-3,-1,-1,-2
O=C(c1ccco1)N1CCN(C2CC(=O)N(c3ccc4c(c3)OCO4)C2=O)CC1 (stereo not drawn),-2,22383*,-1,-2,0,-1
O=C(CCSCc1ccccc1Cl)N1CCN(c2cccc(Cl)c2)CC1,-7,22753*,5,4,0,0
CC(=NNC(=S)N1CC2CCC(CC2)C1)c1cccc(C)n1,18,2732,9,3,20,45*
O=C1CCCC(O)=C1C1C2=C(CCCC2=O)Oc2ccccc21 (stereo not drawn),-1,21293*,2,-3,?,5
CC1C(=NO)C(C)C(c2ccccc2)NC1c1ccccc1 (stereo not drawn),-1,22855*,-6,0,?,-2
Cc1ccc2nc(C(F)(F)F)c(C#N)c(N)c2c1,-1,23566*,12,-1,?,0
CCOC(=O)CN1C(c2ccccc2O)Nc2ccc(Br)cc2C1c1ccccc1 (stereo not drawn),-2,2140,-6,1,-1,0
O=[N+]([O-])c1ccc(-c2ncc(-c3ccc(Br)cc3)o2)cc1,-3,5782,7,0,10,4
CCc1ccc(N/C(SC)=C(/C#N)C(N)=O)cc1,-2,11041,15,-4,0,-4
O=C(Nc1ccc2c(c1)C(=O)N(CC1CCCO1)C2=O)c1cccc(Br)c1 (stereo not drawn),1,9734,7,23,0,-3
COc1ccc([C@H]2CC(=O)C=C(c3ccc(C)cc3)C2)cc1OC,-6,3924,4,-1,0,-3
COc1ccc(CNC(=O)C(C#N)c2nc3ccccc3nc2N2CCCC2)cc1 (stereo not drawn),3,2682,6,-1,1,-4
CCOC(=O)c1cc2occc2n1Cc1ccc(F)cc1,-5,2620,2,0,0,0
Cc1cccc(Nc2nc(-c3c(C)nc4ccccn34)cs2)c1,-2,10666,7,1,0,-8
CC1(C)CC(=O)C(C=NCCN2CCN(CCc3ccccc3)CC2)=C(O)C1,0,20820*,-7,1,-3,-3
O=C1C(Cl)=C(Nc2ccccc2O)C(=O)N1c1ccccc1,-4,9150,-7,-3,0,-6
CC1CSc2ccccc2NC1=S (stereo not drawn),-6,16476*,1,-2,0,-2
CCc1ccccc1NC(=O)C1CCN(S(=O)(=O)c2ccc(N3CCCC3=O)cc2)CC1,5,3969,7,1,0,-9
COc1ncnc2c1ncn2CCCNCC(c1ccccc1)c1ccccc1,6,3267,-5,-2,0,-8
c1coc(CNc2c3c(nc4ncnn24)CCCC3)c1,6,4273,4,4,2,26
COc1ccc2cc([C@H](C)C(=O)N(C)Cc3ccccc3N3CCCC3)ccc2c1,-18,21814*,9,0,-10,-1
SMILES,Anthrax LF inh2,Bead autofluor,GDH-TPI inh,Mtb FBA inh,BoNT-A LC inh2,BoNT F protease
CC(C)(C)NCC(O)COc1c(F)cc(Br)cc1F (stereo not drawn),1,22894*,-1,2,2,2
Cc1ccc(-n2c(=O)c(C#N)cc3c(=O)n4ccccc4nc32)cc1,-1,2155,3,149*,1,10
Cc1cc(=O)oc2cc(OCC(=O)OCC(=O)NCCc3ccccc3)ccc12,-8,4613,17,26,-1,1
Cc1cccc(OC(=O)CN2C(=O)C3C4CCC(C4)C3C2=O)c1C (stereo not drawn),0,23771*,0,0,1,-3
COc1ccc(NC(=S)NN2C(C)CCCC2C)cc1 (stereo not drawn),-1,10269,1,-1,-1,-4
Cc1ccccc1Cn1c2ccccc2c2cnn(CC(=O)NCCCN3CCN(C)CC3)c(=O)c21,-4,5075,0,7,-2,-5
COc1cc(/C=C/C(=O)/C=C(O)/C=C/c2ccc(O)c(OC)c2)ccc1O,10,4422,9,-13,32*,-1
COc1cccc(C(=O)Nc2ccc(S(=O)(=O)NCc3ccco3)cc2)c1,-2,24328*,-4,-4,-1,0
Cc1sc2ncnc(N/N=C/c3ccc(O)cc3)c2c1C,-3,10164,48*,1,-1,-2
CC(=O)c1ccc(-c2cccs2)s1,-2,4439,10,+,4,4
COc1ccc(N2CCN(C(=O)c3ccc(S(=O)(=O)N4CCOCC4)cc3)CC2)cc1,2,22765*,3,6,0,2
Nc1c2c(nn1-c1ccc(C(=O)O)cc1)CNC2,3,3652,-5,0,0,-37
O=C1CC(/C=C/c2cccnc2)=Nc2ccccc2N1,1,3098,15,4,0,-2
O=C(CCN1C(=O)S/C(=C/c2ccccc2)C1=O)Nc1ccc(C(=O)O)c(O)c1,-4,5232,25,-1,1,-1
COc1cccc2cc(C(=O)Oc3ccc(NC(C)=O)cc3)c(=O)oc12,1,2579,17,-1,1,-1
c1ccc(CSc2nnc(Cc3ccccc3)o2)cc1,-4,4186,-4,2,0,2
COc1ccc(/C(C)=N/N2C(=O)c3ccccc3NC2c2ccc(O)c(OC)c2)cc1 (stereo not drawn),-4,5687,35*,12,1,0
